High-throughput results deposited in PubChem by National Center for Advancing Translational Sciences (NCATS).
Most compounds without a hit are left out; they make up all but 7.2% or so of the library.
FLuc inh: firefly luciferase inhibition; P08659; purified firefly luciferase, luminescence, 8 min; Potency, µM (doses to about 57.1 µM), for the others: at the top dose activity change, negative = inhibition, actives largely listed as inhibitors; hit rate 2.2% among 72,000; also: % is scaled to controls: 0 for no effect and ±100 for the full control effect; nearly all actives have a fitted effect of over 40% in size
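Titration-based qHTS; buffer 50 mM imidazole pH 7.2, 50 mM KCl, 7 mM MgCl2, 10 uM ATP, 0.01% Tween 20, 0.05% BSA; luciferase/luciferin detector mix added after compound; 8 min, ambient; luminescence.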
TSHR agonist: TSH receptor (human) agonism. P16473. HEK293-CNG-TSHR cells (CNG channel as cAMP sensor), membrane potential dye, cAMP. Potency, µM (highest dose often 57.1 µM), inactives show at the top dose activation, actives largely listed as activators. hit rate 0.48% among 73,000; active = well fitted activation curve with a large enough effect in the main read-out, with a control signal flat, not every such curve was filed as active; inconclusive = small, poorly fitted or top-dose-only effect, or a change in a side signal; inactive = no such curve, though single readings can be large or run the other way; % of control where 0% means no effect;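 also: the control signal comes from parental cells without the receptor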
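cAMP rise detected as CNG-channel membrane depolarization by fluorescent dye (emission 590 nm), 30 min after compound, following 60 min dye loading containing 100 uM RO 20-1724 at room temperature. Cells: TSHR/CNG HEK 293, with parental CNG HEK 293 as control.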
ERK AVP block: blocks ERK signaling stimulated by vasopressin | hit rate 0.99% among 72,000 | AID 995 | Potency, µM (titrated, usually from 57.5 µM), without a hit: at the top dose activity, negative = inhibition, actives largely listed as inhibitors | HEK293-V1b, vasopressin-stimulated pERK AlphaScreen; also: % is scaled to controls: 0 for no effect and ±100 for the full control effect; nearly all actives have a fitted effect of over 55% in size
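HEK293 cells stably expressing V1b receptor, seeded overnight in 1% FBS, were treated with compounds for 30 min at 37C, then stimulated 5 min with 25 nM vasopressin; phospho-ERK read by AlphaScreen SureFire after lysis.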
HEK293 cAMP cs: parental HEK293 cAMP activation (counter-screen); parental HEK293 CNG cAMP sensor, membrane potential fluorescence; Potency, µM (series often up to 57.1 µM), without a hit: top-dose activation, most hits filed as activators; hit rate 2.5% among 73,000; AID 938; also: % of control where 0% means no effect; nearly all actives have a fitted effect of over 55% in size
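Counterscreen for endogenous-receptor signalling: CNG-channel HEK 293 cells report cAMP rise by membrane depolarization. After 60 min dye equilibration with 100 uM RO 20-1724, compounds incubated 30 min before bottom-read fluorescence at 590 nm.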
Tau fil binding: binders of human tau filaments. AID 596. hit rate 2% among 71,000. recombinant tau filaments, thioflavin S fluorescence, 15 h; filaments grown with octadecylsulfate alongside compound. Potency, µM (titrated, usually from 57.1 µM), without a hit: at the top dose activity change, negative = inhibition;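 also: % is scaled to controls: 0 for no effect and ±100 for the full control effect; actives lower thioflavin S fluorescence by blocking filaments or displacing dye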
Target sequence (P10636 whole entry, looked up): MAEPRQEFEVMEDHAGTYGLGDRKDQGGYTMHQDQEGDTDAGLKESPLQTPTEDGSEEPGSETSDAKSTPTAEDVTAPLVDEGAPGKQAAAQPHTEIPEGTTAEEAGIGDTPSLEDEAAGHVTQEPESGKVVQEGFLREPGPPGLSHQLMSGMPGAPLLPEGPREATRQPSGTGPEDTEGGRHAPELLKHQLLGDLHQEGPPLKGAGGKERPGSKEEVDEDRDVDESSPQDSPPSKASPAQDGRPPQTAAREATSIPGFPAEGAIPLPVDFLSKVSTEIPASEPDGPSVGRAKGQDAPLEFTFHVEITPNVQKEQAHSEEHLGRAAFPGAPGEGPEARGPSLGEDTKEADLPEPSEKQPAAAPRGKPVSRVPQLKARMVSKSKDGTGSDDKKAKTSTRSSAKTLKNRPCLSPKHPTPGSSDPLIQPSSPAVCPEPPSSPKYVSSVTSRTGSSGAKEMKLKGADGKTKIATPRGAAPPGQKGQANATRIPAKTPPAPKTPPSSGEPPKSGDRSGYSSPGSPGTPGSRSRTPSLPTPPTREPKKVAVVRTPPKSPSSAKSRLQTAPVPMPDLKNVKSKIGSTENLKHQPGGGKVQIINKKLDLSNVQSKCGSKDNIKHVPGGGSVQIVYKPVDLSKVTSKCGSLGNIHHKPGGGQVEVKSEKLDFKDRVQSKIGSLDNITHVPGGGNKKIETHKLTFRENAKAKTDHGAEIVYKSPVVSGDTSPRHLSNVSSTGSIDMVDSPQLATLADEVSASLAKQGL
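Tau 2 uM in ThS buffer dispensed; compound added; 60 uM ODS added (finals 1 uM tau, 30 uM ODS); 15 h 37 C; fluor ex450/em510.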
Bst PK mod: modulators of Bacillus stearothermophilus pyruvate kinase; hit rate 1.2% among 51,000; purified pyruvate kinase, luminescence ATP production; ribose 5-phosphate activator present at AC10; Potency, µM; AID 361; in the data active = potency below about 11 µM; inconclusive = mostly about 12 µM to 25 µM;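 the screen sought inhibitors and activators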;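 also: scaled between full activation by ribose 5 phosphate and full inhibition by luteolin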
* hit, by the source's call; i = inactive; u = inconclusive; x = no result given; [ ] = remark or other dose. Unless noted, calls follow the shape of the dose curve; as a rule, active = well fitted curve in the direction sought with a large enough effect; inconclusive = small, poorly fitted or top-dose-only effect, or another doubt; inactive = no such curve, though single readings can be large; an effect the other way counts as inactive or inconclusive. Potency is read from the fitted curve at half-maximal effect.

SMILES | FLuc inh | TSHR agonist | ERK AVP block | HEK293 cAMP cs | Tau fil binding | Bst PK mod
O=C(c1ccc(-c2cccc(C(F)(F)F)c2)o1)N1CCOCC1 | -2.9% | 13.5% | -4.4% | 3.2% | 7.9% | >57
CCN1CCc2nc(NC(=O)Cc3ccc4c(c3)OCCO4)sc2C1 | 0.6% | 3.8% | -4.7% | 6.2% | -3.2% | >57
Cc1c(C(=O)NN2CCOCC2)nn(-c2ccc(Cl)cc2Cl)c1-c1ccc(I)cc1 | -1.6% | -0.1% | -3.7% | -0.7% | u | x
CN1CCCC2(CCN(C(=O)c3cnccn3)CC2)C1 | 2.6%[11.4 µM] | -3.9% | 3.3% | 5.8% | -5.8% | x
CCN(CC)CCCCn1c(-c2ccccc2)nc2c(Nc3ccccc3)nc(C)nc21 | x | 7.6% | -0.3% | 5.9% | 81.7% | x
CC(=O)N1CCC[C@@]2(CCN(C(=O)Nc3cccc(C#N)c3)C2)C1 | 0.4%[11.4 µM] | 11.6% | -1.7% | 12.0% | 4.9% | x
O=C1c2ccccc2C(=O)C1c1ccc2ccccc2n1 | 0.794µM* | -6.8% | u | 20.5% | 0.631µM* | 1.14*
c1ccc(-c2cc(-c3nn4c(-c5ccco5)nnc4s3)c3ccccc3n2)cc1 | 0.1% | u | -22.4% | u | 0.631µM* | >57
COC(=O)[C@@]1(Cc2ccc(F)cc2)[C@H]2c3cc(C(=O)N(C)C)n(CCCNc4ccc(C(F)(F)F)cc4Cl)c3C[C@H]2CN1C(=O)c1ccccc1 | x | 2.3% | -6.6% | 13.1% | 1.7% | x
COCCn1c(=O)c(-c2cc(F)cc(F)c2)nc2cnc(Oc3ccccc3)nc21 | 1.1%[11.4 µM] | -10.2% | -15.9% | 26.4% | u | x
CCNc1ncc2nc(-c3ccc(Cl)cc3)c(=O)n(-c3ccccc3)c2n1 | 0.5%[11.4 µM] | -2.0% | -29.7% | 17.6% | 151.0% | x
C=C1CC[C@@H]2O[C@@]2(C)CC[C@H]2[C@H]1CC2(C)C | x | x | -17.0% | x | x | x
CNC(=O)c1c(NC(=O)c2nc3ccccc3s2)sc2c1CCC2 | -13.4% | -1.5% | x | 5.5% | 0.631µM* | x
N=c1c(C(=O)NCc2ccco2)cc2c(=O)n3ccccc3nc2n1Cc1ccc(Cl)cc1 | -0.1% | u | 5.8% | -78.3% | 3.16µM* | x
COc1ccc(Cl)cc1C(=O)Nc1ccc2c(c1)OCO2 | 12.6µM* | u | -23.9% | u | 31.9% | i
COc1ccc(OC)c(C(c2nnnn2CCC(C)C)N2CCN(C(=O)c3ccco3)CC2)c1 (stereo not given) | -2.2% | u | 21.2% | 15.8µM* | 12.7% | >57
CCOC(=O)C1=C(N)OC2=C(C(=O)CC(C)(C)C2)C1c1ccoc1 (stereo not given) | 0.2% | u | 19.7% | 12.6µM* | 5.9% | >57
O=S(c1ccccc1)c1ccc2nnnn2n1 (stereo not given) | -4.9% | x | x | x | u | x
Cc1cccn2c(=O)c3cc(C(=O)NCc4ccco4)c(=N)n(CCc4ccccc4)c3nc12 | -1.3% | u | -12.6% | -66.7% | 1.58µM* | x
CCN1CCc2nc(NC(=O)c3ccc4c(c3)OCCO4)sc2C1 | 15.8µM* | 4.1% | -0.6% | 15.6% | 101.6% | x
c1ccc(Cc2nnc3sc(-c4ccco4)nn23)cc1 | 0.4% | 4.1% | x | 7.5% | 15.8µM* | x
CC(C)n1c(=N)c(C(=O)NCCc2ccccc2)cc2c(=O)n3ccccc3nc21 | 2.8% | u | -3.9% | -82.4% | 3.16µM* | >57
N#CCCn1c(=O)c(-c2ccc(F)cc2)nc2cnc(Oc3cccc(Cl)c3)nc21 | 0.7%[11.4 µM] | -0.7% | -11.0% | 5.8% | 158.3% | x
COc1ccc(-c2csc(NCc3ccco3)n2)cc1C | 7.94µM* | -17.2% | u | -6.3% | 12.6µM* | x
CC1=C(C(=O)OCc2ccccc2)C(c2ccc(C3CCCCC3)cc2)NC(=O)N1CCCCCC(=O)O (stereo not given) | x | u | 11.9% | 31.6µM* | 3.2% | x
Fc1cccc(Cl)c1/C=N\N=C1c2ccccc2-c2ccccc21 | -1.1%[11.4 µM] | 4.9%[11.4 µM] | -19.9%[11.5 µM] | 9.8%[11.4 µM] | 3.98µM* | x
Cc1ncc2c(c1O)COP(=O)(O)OC2 | 2.4% | 5.5% | 8.5% | 0.7% | u | x
CC(C)NC(=O)N1CC[C@@]2(CCCN(S(C)(=O)=O)C2)C1 | 1.0%[11.4 µM] | u | -6.2% | u | 4.9% | x
